Measured values as given in PubChem BioAssay (Tox21).
Values joined by “and” are separate entries in the source; they are usually repeats but may differ in a detail not shown here. Equal values may be shown once. Inconclusive results are not listed. Entries that show only a call come without a potency. Active and inactive are the calls of the source. Calls follow the shape of the dose curve; as a rule, active = well fitted curve in the direction sought with a large enough effect in the repeat runs; inconclusive = weak or mixed curves; inactive = no such curve, though single readings can be large; an effect the other way counts as inactive or inconclusive.

Assay: Human pregnane X receptor (PXR) small molecule agonists, qHTS cell viability counter screen (AID 1346977); also: nearly all actives have a fitted effect of over 50% in size
Conditions: PXR-Luc HepG2 viability, CellTiter-Fluor, 24 h; series mostly up to 92.4 µM
Method in brief: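 After a 5hr pre-incubation, PXR-Luc HepG2 cells received compounds plus positive control in DMSO and were kept 24hr at 37C. Cell viability was quantified by fluorescence from CellTiter-Fluor added for the final hour.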
Potency is read from the fitted curve at half-maximal effect.

Row | SMILES | Potency
1 | CCCCCCCCCCCCCCCC[N+](C)(C)CCN(Cc1ccc(OC)cc1)c1ncccn1 | 29.8 µM (active)
2 | CCCC(C)c1ccccc1O (centres undefined) | inactive
3 | CC1=C(/C=C/C(C)=C/C=C/C(C)=C/C=O)C(C)(C)CCC1 | 60.8 µM (active)
4 | O=c1c(-c2ccccc2)c1-c1ccccc1 | 26.6 µM (active)
5 | CCCCCCCCOc1ccccc1C(=O)Nc1ccc(C(=O)OCC[N+](C)(CC)CC)cc1 | inactive
6 | CCCCCCCCCCCC(=O)NCCCN(C)C | 38.6 µM (active)
7 | CN(C)c1ccc(C2(c3ccc(N(C)C)cc3)OC(=O)c3cc(N(C)C)ccc32)cc1 | inactive
8 | CCCCCCOC(=O)c1ccc(O)cc1 | inactive
9 | CCCCC(CC)COC(=O)c1ccccc1C(=O)O (centres undefined) | inactive
10 | O=C(Oc1ccccc1)c1ccccc1C(=O)Oc1ccccc1 | inactive
11 | CN(C/C=C/C#CC(C)(C)C)Cc1cccc2ccccc12 | inactive
12 | COC(=O)C1=C(C)NC(C)=C(C(=O)OCCc2ccc(N3CCN(C(c4ccccc4)c4ccccc4)CC3)cc2)C1c1cccc([N+](=O)[O-])c1 (centres undefined) | inactive
13 | CCc1cc(SCc2sc(-c3ccc(C(F)(F)F)cc3)nc2CN2CCN(c3ccc(OC)cc3)CC2)ccc1OCC(=O)O | 54.5 µM (active)
14 | CC1(C)CCC(C)(C)c2cc(C(=O)Nc3ccc(C(=O)O)cc3)ccc21 | inactive
15 | c1ccc(CSCc2ccccc2)cc1 | inactive

Assay: Caspase-3/7 induction in HepG2 cells by small molecules, qHTS assay (AID 1346978); also: nearly all actives have a fitted effect of over 15% in size
Conditions: HepG2 caspase-3/7 activation, Caspase-Glo luminescence, 17 h; series mostly up to 92.4 µM
Method in brief: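 Caspase-3/7 induction was measured by Caspase-Glo 3/7 luminescence (30 min, room temperature) after a 17 hr compound exposure of wild-type HepG2 cells seeded at 2,000 per well and pre-incubated 5 hr.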

Row | SMILES | Potency | caspase activation
16 | CCN(C(=O)c1cc(C)cc(OC[C@H](C)Nc2ccncc2)c1)C(C)C | inactive | 
17 | CCCC1O[C@@H]2C[C@H]3[C@@H]4CCC5=CC(=O)C=C[C@]5(C)[C@H]4[C@@H](O)C[C@]3(C)[C@]2(C(=O)CO)O1 (some centres undefined) | inactive | 
18 | C[n+]1ccn(Cc2ccccc2)c1 | inactive | 
19 | O=C(Nc1ccc(Oc2ccc(Cl)cc2)c(Cl)c1)c1cc(I)cc(I)c1O | inactive | 
20 | OCc1c[nH]c2ccccc12 | inactive | 
21 | CC(C)OC(=O)c1cc2c(OCC(O)CNC(C)(C)C)cccc2[nH]1 (centres undefined) | inactive | 
22 | CCc1oc2ccccc2c1C(=O)c1cc(Br)c(O)c(Br)c1 | inactive | 
23 | O=c1[nH]sc2cc(Cl)ccc12 | inactive | 
24 | Cc1cc(O)c(C(C)(C)C)cc1C(C)(C)C | 61.1 µM (active) | 
25 | NC(=NCCCCCCN=C(N)/N=C(\N)Nc1ccc(Cl)cc1)/N=C(\N)Nc1ccc(Cl)cc1 | inactive | 
26 | Oc1c(Cl)cc(Cl)c2cccnc12 | inactive | 
27 | CCCCCCCCOC(=O)c1ccc(O)cc1 | 27.3 µM (active) | 
28 | CCCCCCCCCOC(=O)c1ccc(O)cc1 | 53.7 µM (active) | 
29 | COCCCC/C(=N\OCCN)c1ccc(C(F)(F)F)cc1 | inactive | 
30 | CCC1OCC(COc2ccc(Oc3ccccc3)cc2)O1 (centres undefined) | inactive | 
31 | Cc1onc(-c2ccccc2Cl)c1C(=O)N[C@@H]1C(=O)N2[C@@H]1SC(C)(C)[C@@H]2C(=O)O | inactive | 
32 | O=C1C=CC(=O)N1 | inactive | 
33 | C[C@H]1[C@H]2CC[C@H]3[C@@H]4CC=C5C[C@@H](N(C)C)CC[C@]5(C)[C@H]4CC[C@]23CN1C | inactive | 
34 | CN(C)CCCOC1(Cc2ccccc2)CCCCCC1 | inactive | 
35 | COc1cccc(N)c1 | inactive | 
36 | O=C(OC[C@H]1O[C@@H](OC(=O)c2cc(O)c(O)c(OC(=O)c3cc(O)c(O)c(O)c3)c2)[C@H](OC(=O)c2cc(O)c(O)c(OC(=O)c3cc(O)c(O)c(O)c3)c2)[C@@H](OC(=O)c2cc(O)c(O)c(OC(=O)c3cc(O)c(O)c(O)c3)c2)[C@@H]1OC(=O)c1cc(O)c(O)c(OC(=O)c2cc(O)c(O)c(O)c2)c1)c1cc(O)c(O)c(OC(=O)c2cc(O)c(O)c(O)c2)c1 |  | -2.85% [at 19 µM] (inactive)

Assay: Caspase-3/7 induction in CHO-K1 cells by small molecules, qHTS cell viability counter screen (AID 1346979); also: nearly all actives have a fitted effect of over 35% in size
Conditions: CellTiter-Fluor fluorescence, 17 h; series mostly up to 92.4 µM
Method in brief: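 Multiplexed with Caspase-Glo 3/7 in CHO-K1 cells, this counter screen added CellTiter-Fluor after 16hr of compound exposure and recorded fluorescence 1hr later.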

Row | SMILES | Potency
37 | CCN(C(=O)c1cc(C)cc(OC[C@H](C)Nc2ccncc2)c1)C(C)C | inactive
38 | CCCC1O[C@@H]2C[C@H]3[C@@H]4CCC5=CC(=O)C=C[C@]5(C)[C@H]4[C@@H](O)C[C@]3(C)[C@]2(C(=O)CO)O1 (some centres undefined) | 61.2 µM (active) and 61.1 µM (active)
39 | CCCCCCCCCCCCCCCC[N+](C)(C)CCN(Cc1ccc(OC)cc1)c1ncccn1 | 26.6 µM (active)
40 | C[n+]1ccn(Cc2ccccc2)c1 | inactive
41 | O=C(Nc1ccc(Oc2ccc(Cl)cc2)c(Cl)c1)c1cc(I)cc(I)c1O | inactive
42 | OCc1c[nH]c2ccccc12 | 64.8 µM (active)
43 | CC(C)OC(=O)c1cc2c(OCC(O)CNC(C)(C)C)cccc2[nH]1 (centres undefined) | inactive
44 | CCc1oc2ccccc2c1C(=O)c1cc(Br)c(O)c(Br)c1 | inactive
45 | O=c1[nH]sc2cc(Cl)ccc12 | 26.6 µM (active)
46 | CC1=C(/C=C/C(C)=C/C=C/C(C)=C/C=O)C(C)(C)CCC1 | 21.6 µM (active)
47 | Cc1cc(O)c(C(C)(C)C)cc1C(C)(C)C | 61.1 µM (active)
48 | O=c1c(-c2ccccc2)c1-c1ccccc1 | 16.8 µM (active)
49 | NC(=NCCCCCCN=C(N)/N=C(\N)Nc1ccc(Cl)cc1)/N=C(\N)Nc1ccc(Cl)cc1 | 24.2 µM (active) [middle of 5 runs]
50 | CCCCCCCCCCCC(=O)NCCCN(C)C | 54.5 µM (active)
51 | Oc1c(Cl)cc(Cl)c2cccnc12 | 11.9 µM (active)
52 | CCCCCCCCOC(=O)c1ccc(O)cc1 | 24.3 µM (active)
53 | CCCCCCCCCOC(=O)c1ccc(O)cc1 | 53.7 µM (active)
54 | COCCCC/C(=N\OCCN)c1ccc(C(F)(F)F)cc1 | inactive
55 | CCC1OCC(COc2ccc(Oc3ccccc3)cc2)O1 (centres undefined) | inactive
56 | Cc1onc(-c2ccccc2Cl)c1C(=O)N[C@@H]1C(=O)N2[C@@H]1SC(C)(C)[C@@H]2C(=O)O | inactive
57 | O=C1C=CC(=O)N1 | 5.59 µM (active)
58 | C[C@H]1[C@H]2CC[C@H]3[C@@H]4CC=C5C[C@@H](N(C)C)CC[C@]5(C)[C@H]4CC[C@]23CN1C | inactive
59 | CN(C/C=C/C#CC(C)(C)C)Cc1cccc2ccccc12 | inactive
60 | CN(C)CCCOC1(Cc2ccccc2)CCCCCC1 | inactive
61 | COc1cccc(N)c1 | 24.5 µM (active)
62 | CCc1cc(SCc2sc(-c3ccc(C(F)(F)F)cc3)nc2CN2CCN(c3ccc(OC)cc3)CC2)ccc1OCC(=O)O | 24.3 µM (active)
63 | O=C(OC[C@H]1O[C@@H](OC(=O)c2cc(O)c(O)c(OC(=O)c3cc(O)c(O)c(O)c3)c2)[C@H](OC(=O)c2cc(O)c(O)c(OC(=O)c3cc(O)c(O)c(O)c3)c2)[C@@H](OC(=O)c2cc(O)c(O)c(OC(=O)c3cc(O)c(O)c(O)c3)c2)[C@@H]1OC(=O)c1cc(O)c(O)c(OC(=O)c2cc(O)c(O)c(O)c2)c1)c1cc(O)c(O)c(OC(=O)c2cc(O)c(O)c(O)c2)c1 | 16.5 µM (active)
64 | CC1(C)CCC(C)(C)c2cc(C(=O)Nc3ccc(C(=O)O)cc3)ccc21 | 48.6 µM (active)
